About 20,000 (21%) of roughly 96,000 compounds were called active.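 Rule for the calls: active = CYP2C19 inhibition above a set limit at 5 µM in the primary screen (cut at about 50% in these data); inactive = the rest.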 The list is a sample of the results.
What follows are molecules tested against Cytochrome P450 2C19 (Homo sapiens) (UniProt P33261) (assay: blockers of cytochrome P450 2C19 activity – biochemical, luminescence, ADME assay, primary screen (AID 778;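 note: plate controls were negative control wells for no effect and 2.5 mM tranylcypromine positive control for full effect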)). Conditions: CYP2C19 Supersomes, luciferin-H EGE luminescence, 30 min; at 5 µM; active compounds read high.
Chain of Cytochrome P450 2C19 (Homo sapiens) (P33261 whole entry, looked up): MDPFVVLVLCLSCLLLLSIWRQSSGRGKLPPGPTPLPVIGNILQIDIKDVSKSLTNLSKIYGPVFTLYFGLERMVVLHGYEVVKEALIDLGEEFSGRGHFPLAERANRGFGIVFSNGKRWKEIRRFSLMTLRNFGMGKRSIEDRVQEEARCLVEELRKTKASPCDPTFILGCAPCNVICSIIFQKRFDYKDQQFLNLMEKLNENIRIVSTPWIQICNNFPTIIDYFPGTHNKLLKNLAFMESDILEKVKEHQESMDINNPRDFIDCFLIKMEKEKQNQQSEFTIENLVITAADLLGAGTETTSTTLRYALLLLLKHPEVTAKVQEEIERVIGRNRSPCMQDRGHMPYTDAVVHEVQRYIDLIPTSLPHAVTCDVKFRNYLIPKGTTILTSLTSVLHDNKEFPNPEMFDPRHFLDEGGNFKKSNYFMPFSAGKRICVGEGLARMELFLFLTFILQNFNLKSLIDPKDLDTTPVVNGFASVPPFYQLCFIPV

inhibition, active:
Cc1cccc(OCc2nnc(SCc3nc4cc(C(F)(F)F)ccc4c(=O)[nH]3)o2)c1 54%
S=C1NC(c2ccccc2)=NCN1c1ccc(Br)cc1 52.3%
O=S(=O)(c1ccc(Br)cc1)n1ccc2ccccc21 66.4%
CN(C)c1ccc(CNC2C3CC4CC(C3)CC2C4)cc1 (stereo unspecified) 75.5%

inhibition, inactive:
CCOc1ccccc1NC(=O)C1CCC(CNc2c(N3CCOCC3)c(=O)c2=O)CC1 (stereo unspecified) -13.1%
COc1ccc(C2C(C(=O)Nc3ccccc3OC)=C(C)Nc3nnnn32)c(OC)c1 (stereo unspecified) 32.5%
CC(C)C(C)NC(=O)COc1ncnc2ccccc12 (stereo unspecified) 34.6%
O=c1cc(CSc2ccccn2)nc(N2CCN(c3ccccc3)CC2)[nH]1 -0.6%
COC(=O)c1cc(OC)c(OC)cc1NC(=O)CSc1ccc(C)cc1 29.5%
CCOC(=O)c1ccc(N2C(=O)CC(N3CCC(C(=O)OCC)CC3)C2=O)cc1 (stereo unspecified) 47.5%
CCC12CN3CC(CC)(CN(C1)C31C(=O)N(C)c3ccc(C)cc31)C2=O (stereo unspecified) 15.6%
Cc1cc(NC(=O)CN2CCC(O)(c3cccc(F)c3)CC2)no1 34.5%
O=C(c1ccc(=O)[nH]c1)N(Cc1ccco1)C1(C(=O)NC2CCCCC2)CCCCC1 -4.2%
COC(=O)c1cc(NC(=O)CN2CCC(C(N)=O)(N3CCCCC3)CC2)cc(C(=O)OC)c1 14.3%
CN(C)CCCNC(=O)c1ccc2[nH]c3ccccc3c2c1 10.5%
Fc1ccc(Br)cc1/C=N/n1cnnc1 13.9%
CCOCCCNC(=O)c1c[nH]c2cc(C)ccc2c1=O -3.9%
COC(=O)[C@H](C)NC(=O)Nc1ccc(OC(F)(F)F)cc1 9.5%
CN1C2CCC1/C(=C\c1ccccc1Cl)C(=O)/C2=C\c1ccccc1Cl -12.1%
O=C(CN1CCOCC1)Nc1c2c(nc3c1CCC3)CCC2 -3%
CN(C)c1nc(N)nc(CSc2nnnn2-c2cccc3ccccc23)n1 24.3%
O=C(CN1CCSCC1)N/N=C/c1ccc(F)cc1 16.6%
Cn1nnnc1SCc1cc(=O)[nH]c2ccccc12 2.9%
CC(=O)c1nn(-c2cccc(Br)c2)cc1C(=O)c1cccc2ccccc12 9.4%
COc1cccc(N(CC(=O)NC2CCCC2)C(=O)Cn2nnc(-c3ccc(C)cc3)n2)c1 28.4%
O=C(COc1ccc2oc3c(c2c1)CCCC3)Nc1ccccn1 21.2%
